In PMC5540273 (PLoS ONE, 2017):

Assays:
Details in all cases: concentration: 1 μM, replicates: in singlicate; n = 1
AMPK-alpha1 = test system: T1, AMPK-alpha1
T1 construct: gene PRKAA1

AMPK-alpha2 = test system: T2, AMPK-alpha2
T2 construct: gene PRKAA2

ANKK1 = test system: ANKK1
ARK5 = test system: T3, ARK5
T3 construct: gene NUAK1

ASK1 = test system: T4, ASK1
T4 construct: gene MAP3K5

ASK2 = test system: T5, ASK2
T5 construct: gene MAP3K6

AURKA = test system: AURKA
AURKB = test system: AURKB
AURKC = test system: AURKC
AXL = test system: AXL
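Also: KINOMEscan kinase panel screen.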

Row | SMILES | %Inh (AMPK-alpha1) [%] | %Inh (AMPK-alpha2) [%] | %Inh (ANKK1) [%] | %Inh (ARK5) [%] | %Inh (ASK1) [%] | %Inh (ASK2) [%] | %Inh (AURKA) [%] | %Inh (AURKB) [%] | %Inh (AURKC) [%] | %Inh (AXL) [%]
1 | COc1ccc(Nc2nccc(N3CCC(NC(=O)C(C)c4ccc(Cl)cc4)CC3)n2)cc1 (centres unmarked) [GSK1379812] | 35 | 11 | 3 | 20 | 0 | 0 | 23 | 4 | 42 | 0
2 | NS(=O)(=O)c1cccc(N/C=C2\C(=O)Nc3ccc(S(=O)(=O)Cc4c(Cl)cccc4Cl)cc32)c1 [GSK398099] | 0 | 0 | 0 | 0 | 3 | 0 | 26 | 30 | 0 | 0
3 | COC(=O)c1cccc(NC(=O)NC2CCN(c3ccnc(Nc4ccc(F)cc4)n3)C2)c1 (centres unmarked) [GSK1379725] | 0 | 0 | 0 | 0 | 0 | 1 | 0 | 39 | 34 | 6
4 | Cc1ccc(NC(=O)Nc2ccccc2)cc1-c1ccc(C(=O)Nc2ccncc2)cc1 [GSK1398471] | 15 | 11 | 0 | 13 | 10 | 4 | 15 | 0 | 0 | 11
5 | CCc1ccc(-c2ccc3c(c2)-c2n[nH]cc2S(=O)(=O)N3C)cc1 | 0 | 1 | 0 | 13 | 6 | 0 | 0 | 0 | 11 | 51
6 | O=c1cc(N2CCOCC2)nc2n(Cc3cccc(Cl)c3Cl)c3ccccc3n12 [GSK2299009] | 5 | 16 | 6 | 0 | 2 | 0 | 17 | 7 | 46 | 59
7 | COC(=O)C(NC(=O)NC1CCN(c2ccnc(Nc3ccc(F)cc3)n2)C1)c1ccccc1 (centres unmarked) [GSK1379712] | 0 | 12 | 10 | 8 | 20 | 2 | 5 | 0 | 32 | 0
8 | O=C1NC(=O)C(c2ccc(Cl)cc2)=C1Nc1ccc(O)cc1 [SB-340867] | 0 | 0 | 0 | 0 | 0 | 0 | 0 | 9 | 0 | 18
